# Most compounds without a hit are left out; they make up all but 14% or so of the library.
# Pf growth 96h: inhibits malaria parasite growth, 96 h; 6.9% of 320,000 active; P. falciparum luciferase reporter growth, 96 h; Potency, µM (doses to about 28.7 µM), for the others: top-dose activity change, negative = inhibition, most hits filed as inhibitors; also: potency is read from the fitted curve at half-maximal effect
#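 Delayed-death screen, second-generation endpoint: infected erythrocytes, 2% hematocrit, 0.05% parasitemia final; 96 hours at 37 C, 5% CO2; luciferase detection reagent; luminescence decrease equals reduced growth.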
# HCV inh: HCV inhibition | Huh7.5.1 HCVcc-Cre infection, luciferase reporter, 44 h | Potency, µM (top dose mostly 41.8 µM), for the others: at the top dose activity change, negative = inhibition, hits mostly inhibitors | 3.4% of 340,000 active | AID 651820; also: potency is read from the fitted curve at half-maximal effect
#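 Seed cells (1,000/well) for 4 h; treat with compound and infect with HCVcc-Cre, moi about 0.5. Incubate 44 h, then detect luciferase activity.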
# Pf growth 48h: P. falciparum growth inhibition at 48 hours (one generation); 5.9% of 310,000 active; P. falciparum luciferase growth in erythrocytes, 48 h; AID 504832; Potency, µM (highest dose often 28.7 µM), inactives show at the highest dose activity change, negative = inhibition, most hits filed as inhibitors; also: potency is read from the fitted curve at half-maximal effect
#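 Firefly luciferase activity from engineered P. falciparum reports growth; inhibitors lower the luminescent signal. Cultures contained 2% hematocrit erythrocytes at 0.1% final parasitemia.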
# MARV entry inh: inhibitors of Marburg virus binding or cell entry; Marburg virus pseudotyped entry inhibition, cell reporter; Potency, µM (titrated, usually from 37.8 µM), without a hit: at the highest dose activity change, negative = inhibition, actives largely listed as inhibitors; 1.8% of 300,000 active; AID 540276; calls by dose curve; tested in HEK293 cells; also: potency is read from the fitted curve at half-maximal effect
# HCMV antiviral: inhibitors of human cytomegalovirus; HFF cells, HCMV-luciferase reporter, 72 h; stronger effect = lower value; activity change, negative = inhibition, % at 57.5 µM; 4.5% of 410,000 active; AID 1259415; in the data active = activity change below about -60%; inconclusive = no clear call, values can overlap the other calls; inactive = above about -39%
#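 Luciferase read-out from HCMV-luciferase-infected HFFs (MOI 1 PFU/cell) 72 h post infection at 37C; compounds added after 16 h cell attachment; activity normalized between buffer-only basal and Salinomycin (10uM) inhibitor controls.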
# Lassa entry inh: blocks Lassa virus binding to or entry into cells. Lassa virus pseudotype entry inhibition, cell reporter. 1.2% of 300,000 active. AID 540256. Potency, µM (titrated, usually from 37.9 µM), without a hit: at the top dose activity change, negative = inhibition, most hits filed as inhibitors; calls by dose curve; tested in HEK293 cells; also: potency is read from the fitted curve at half-maximal effect; nearly all actives have a fitted effect of over 50% in size
# The depositor's hits bear a star; u = inconclusive; x = no result given; [ ] = remark or other dose. Unless noted, calls follow the shape of the dose curve; as a rule, active = well fitted inhibition curve with a large enough effect; inconclusive = small, poorly fitted or top-dose-only effect, or another doubt; inactive = no such curve, though single readings can be large or run the other way. % is scaled to controls: 0 for no effect and ±100 for the full control effect.
SMILES,Pf growth 96h,HCV inh,Pf growth 48h,MARV entry inh,HCMV antiviral,Lassa entry inh
O=C(COC(=O)C1CCC(=O)N1)Nc1ccccc1OC(F)F (stereo not drawn),x,2.7%,x,6.5%[46.1 µM],64.5,-16.3%[46.1 µM]
COc1ccccc1N1CCN(C(=O)C2CCN(S(=O)(=O)c3cnc[nH]3)CC2)CC1,x,x,x,8.1%[46.1 µM],19.6,14.3%[46.1 µM]
CN=c1scc(C)n1/N=C/c1ccc(O)cc1,x,u,206.3%,u,81.8,u
CC1CCCCN1C(=O)CSc1nnc2c(n1)[nH]c1ccccc12 (stereo not drawn),11.7µM*,-24.8%,1.65µM*,-25.4%[46.1 µM],43.8,u
CC(C)(CS(=O)(=O)[O-])NC(=O)CC[N+](C)(C)CCO,203.9%,-0.7%,94.7%,2.82µM*,61.5,3.2%
CC(=O)Nc1ccc(NC(=O)COC(=O)/C(=C/c2ccccc2)n2nnnc2C)cc1,1.8%,-14.0%,12.2%,u,36.9,u
COCc1ccc(CN2CCCC(C(=O)c3sccc3C)C2)o1 (stereo not drawn),14.7µM*,-23.7%,14.4%,-13.6%[46.1 µM],-2.3,-14.3%[46.1 µM]
NC(=O)c1cc(N)ccc1N1CCCCC1,-22.0%,11.4%,1.6%,12.8%[46.1 µM],-60.6*,-5.3%
CC(O)Cc1cn([C@@H](CCCCNC(=O)OC(C)(C)C)C(=O)N2CCN(C(=O)OC(C)(C)C)CC2)nn1 (stereo partly drawn),5.3%,u,1.2%,x,29.1,x
Cc1ccc(Cn2ccsc2=NC(=O)COC(=O)c2ccc(O)cc2O)cc1,u,11.2µM*,u,x,-78.9*,x
O=c1[nH]c2ccccc2n1CCCN1CCN(C(c2ccccc2)c2ccccc2)CC1,12µM*,3.1%[8.37 µM],11.7µM*,12.6µM*,x,18.4µM*
C=C1CC[C@@]2(O)[C@H]3Cc4ccc(O)c5c4[C@@]2(CCN3CC2CC2)[C@H]1O5,0.1%,u,-6.0%,7.1%,x,-5.5%
CS(=O)(=O)c1nc(-c2ccccc2)cc(C(F)(F)F)n1,10.9%,10µM*,-16.8%,6.31µM*,-98.0*,u
CSCC[C@H](NC(=O)[C@H](Cc1ccccc1)n1c(=O)[nH]c2ccccc2c1=O)C(=O)N[C@@H](Cc1ccccc1)C(=O)O,u,23.2%,6.7%,x,15.3,x
O=C(Oc1ccc(Cl)c2cccnc12)c1ccco1,73.8%,u,11.7µM*,-18.1%,71.4,-4.4%
COc1ccc(/C=C(\NC(=O)c2ccccc2)C(=O)N2CCC(C)CC2)cc1,-65.4%,-4.5%,13.1µM*,u,-2.5,-24.0%
CC(C)N[C@@H](C)Cc1ccc(I)cc1,x,x,x,16.4µM*,x,x
COC(=O)c1cc(-c2ccc3c(c2)OCO3)nc2ccccc12,0.415µM*,u,3.4%,-16.8%,-18.5,-4.0%
COc1ccc(S(=O)(=O)Nc2ccccc2N2CCOCC2)cc1[N+](=O)[O-],9.3%,u,13.1µM*,-5.6%[46.1 µM],-26.6,2.8%
Cc1ccc(-n2c([O-])nc(-[n+]3ccccc3)c2C=O)cc1,-17.0%,7.0%,0.2%,-0.4%,-72.1*,19.4%
COc1ccccc1Cc1c(-c2ccc(C)cc2)nc2cc(C)c(Br)c(C)n12,x,x,x,x,81.3,x
Cc1ccc(NC(=O)CN2C(=O)COc3ccc(S(=O)(=O)NC4CCCC4)cc32)cc1Cl,x,x,x,x,-0.1,0.0%[46.1 µM]
COCCCNC(=O)c1c(NC(=O)c2ccccc2Cl)n(Cc2ccccc2)c2nc3ccccc3nc12,u,13.1%,u,2.9%,-18.0,-5.2%

# Screening data as filed in PubChem.
